Measurements as given in ChEMBL document CHEMBL3988442, “University of Dundee, Small-Polar-MMV Screening Library” (2021).

Experiments:
[1] = biological target: T1, Aspartate--tRNA(Asp/Asn) ligase (Mycobacterium tuberculosis (strain ATCC 25618 / H37Rv)) (UniProt P9WFW3); assay: Assay for Asp RNA synthetase-1 from Mycobacterium tuberculosis; format: functional; parameters: scale not given: direction of the effect not stated beside the values; conditions: 30 µM; note: in the data most compounds retested in dose-response had high values
T1 sequence (whole entry): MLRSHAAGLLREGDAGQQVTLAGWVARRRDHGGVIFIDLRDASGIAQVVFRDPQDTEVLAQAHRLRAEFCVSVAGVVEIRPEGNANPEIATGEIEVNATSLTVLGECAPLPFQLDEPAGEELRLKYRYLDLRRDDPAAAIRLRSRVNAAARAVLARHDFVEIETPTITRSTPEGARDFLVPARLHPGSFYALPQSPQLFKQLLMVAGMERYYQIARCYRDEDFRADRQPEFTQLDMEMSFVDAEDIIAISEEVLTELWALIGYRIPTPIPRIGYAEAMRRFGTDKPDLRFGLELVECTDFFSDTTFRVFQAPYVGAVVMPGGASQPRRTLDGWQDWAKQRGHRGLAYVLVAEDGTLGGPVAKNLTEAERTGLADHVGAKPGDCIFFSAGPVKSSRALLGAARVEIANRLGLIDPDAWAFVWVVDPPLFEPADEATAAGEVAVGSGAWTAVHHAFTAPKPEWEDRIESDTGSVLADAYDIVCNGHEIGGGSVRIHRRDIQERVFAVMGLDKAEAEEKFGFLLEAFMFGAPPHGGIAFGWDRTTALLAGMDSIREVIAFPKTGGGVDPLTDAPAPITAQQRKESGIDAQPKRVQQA

[2] = biological target: Shiga toxin 2 (Escherichia coli O157:H7) (UniProt P09385+P09386); assay: E. coli 0.157:H7 Shiga Toxin SOP - stx2 screening assay; format: functional; parameters: scale not given: direction of the effect not stated beside the values; conditions: 30 µM

Row | Compound | Percent Effect [1] [%] | Percent Effect [2] [%]
1 | Cc1nc(C)n(CC2CCCN2Cc2cn3ccsc3n2)n1 (centres undefined) | 1.75 | -76
2 | O=C(NCC1CC1)[C@H]1C[C@H]2OCC[C@H]2N(Cc2ccoc2)C1 | 2.61 | -11.8
3 | CCNC(=O)N1CCN(Cc2nc3ccccc3[nH]2)[C@@H]2CS(=O)(=O)C[C@@H]21 | 2.89 | -6.12
4 | CCOC(=O)CCC(=O)NC(C)c1ccc(NC(=O)CC)cc1 (centres undefined) | -8.03 | -0.224
5 | O=C(Cc1ccc2c(c1)OCCO2)N1CCCC(n2ccnc2)C1 (centres undefined) | -4.41 | -18.9
6 | CCC(C)N(C)S(=O)(=O)c1ccc(CCNC(C)=O)s1 (centres undefined) | 0.0557 | -17
7 | CCC(CO)NC(=O)c1ccc2ccc(N(C)CC3CC3)n2c1 (centres undefined) | -2.57 | -33
8 | Cc1nc(C2CCCN2C(=O)c2ccccc2)ncc1C(N)=O (centres undefined) | -3.02 | -6.25
9 | CCS(=O)(=O)CC(=O)NC(c1ccc(F)cc1)C1CCCC1 (centres undefined) | -3.77 | -1.68
10 | O=C(c1ccsc1)N1CCc2c(COCc3ccncc3)cncc2C1 | -1.03 | -68.5
11 | O=C(CN1CCCS1(=O)=O)NCCOc1ccc2c(c1)CCC2 | -5.23 | 9.97
12 | CC(C)NC(=O)Nc1ccc(CNCc2cccc(C#N)c2)cc1 | 0.232 | -108
13 | Cc1cccc(N2Cc3nc(=O)[nH]n3C2=O)c1 | -3.43 | -54.1
14 | CC(C)Oc1cc(N2CCC(N3CCC(O)CC3)CC2)nc(N)n1 | -2.8 | 2.73
15 | O=C(NCc1ccccn1)N(Cc1ccc(F)cc1F)C1CC1 | -1.6 | 10.3
16 | CCC1c2ccsc2CCN1C(=O)NCc1cc[nH]n1 (centres undefined) | -1.83 | -35
17 | Cc1ccsc1C(=O)N1C[C@@H]2CN(Cc3ccoc3)CCO[C@@H]2C1 | -1.39 | -11.7
